KB-V1 cytotox = qHTS assay for MDR1-selective chemotherapeutics: Primary screen using the drug-selected MDR subline cells KB-V1; KB-V1 MDR cells viability, CellTiter-Glo, 72 h; 400,000 compounds, 3.4% hits; Potency, µM (series often up to 46.1 µM), usual class: cytotoxic; note: % is set by controls: 0 for no effect and ±100 for the full control effect; nearly all actives have a fitted effect of over 60% in size
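KB-V1 MDR subline cells in DMEM (phenol-red free, 10% FBS) exposed to compounds in qHTS concentration series for 72 h at 37 degrees C. Viability read by CellTiter-Glo luminescence; concentration-effect curves fitted after normalization and correction.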
MCF10A rereplic = A quantitative high throughput screen for small molecules that induce DNA re-replication in MCF 10a normal breast cells | MCF 10A DNA re-replication, Hoechst nuclear intensity, 48 h | Potency, µM (series often up to 46.1 µM), inactives show at the top dose activity, positive = re-replication, usual class: activators | 350,000 compounds, 2.9% hits | AID 624296, 2012; note: % of control where 0% means no effect; nearly all actives have a fitted effect of over 50% in size
KB-3-1 tox = qHTS assay for MDR1-selective chemotherapeutics: Primary screen using the parental adenocarcinoma cell KB-3-1 | KB-3-1 viability, CellTiter-Glo ATP luminescence, 72 h | Potency, µM (top dose mostly 46.1 µM), usual class: cytotoxic | 400,000 compounds, 1.4% hits | AID 1347075, 2019; note: % is set by controls: 0 for no effect and ±100 for the full control effect; nearly all actives have a fitted effect of over 60% in size
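Screening of KB-3-1 cells (DMEM, 10% FBS, phenol-red free) ran from lowest to highest compound concentration; after 72 h at 37 °C viability was read luminescently and curves fitted.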
SW480 rereplic = A quantitative high throughput screen for small molecules that induce DNA re-replication in SW480 colon adenocarcinoma cells; Potency, µM (titrated, usually from 46.1 µM), inactives show at the top dose re-replication activation, actives largely listed as activators; SW480 DNA re-replication, Hoechst DNA content imaging, 48 h; 340,000 compounds, 1.8% hits; AID 624297, 2012; note: % of control where 0% means no effect; nearly all actives have a fitted effect of over 55% in size
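Readout is total intensity of Hoechst-stained nuclei, excited at 405 nm and collected at 500-530 nm. Compound treatment lasted 48 hr at 37 C in 5% CO2 before staining.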
ELG1 DNA repair = qHTS screen for small molecules that inhibit ELG1-dependent DNA repair in human embryonic kidney (HEK293T) cells expressing luciferase-tagged ELG1; HEK293T ELG1-luciferase reporter, luminescence, 16 h; DNA damage induced by 5-fluorouridine; Potency, µM (doses to about 46.1 µM), inactives show at the highest dose activity change, negative = inhibition, hits mostly inhibitors; 330,000 compounds, 2.3% hits; note: % is set by controls: 0 for no effect and ±100 for the full control effect; nearly all actives have a fitted effect of over 55% in size
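Reporter activity after DNA damage by 5-fluorouridine is monitored. Compound-treated cells incubate 16 hr at 37 °C, then ONE-Glo is added for 30 min before luminescence reading.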
* hit, by the source's call; i = inactive; ? = inconclusive; · = no result shown; [ ] = another dose, or the depositor's remark. In the library only some 8.1% were active in any assay of this set; here they are far more common. Calls come from the whole dose curve; as a rule, active = well fitted curve in the direction sought with a large enough effect; inconclusive = small, poorly fitted or top-dose-only effect, or another doubt; inactive = no such curve, though single readings can be large; an effect the other way counts as inactive or inconclusive. Potency is the fitted concentration of half-maximal effect.

SMILES	KB-V1 cytotox	MCF10A rereplic	KB-3-1 tox	SW480 rereplic	ELG1 DNA repair
COc1ccccc1[C@H]1C(c2ccccc2)=NN(c2ccccc2)[C@@H]1CO	i	1.8µM*	i	13µM*	4%
CN(CC(=O)Nc1ccncc1)S(=O)(=O)c1ccc(Br)cc1	21µM*	25%	i	?	?
COc1ccc(C(C(=O)NC2CCCC2)N(C(=O)c2snc(C(N)=O)c2N)c2cccc(O)c2)cc1 (stereo unspecified)	i	7%	i	-2%	16µM*
CC1CCN(CCCNC(=O)c2coc3nc4ccccc4nc23)CC1	i	15µM*	i	8%	?
CC(=O)Nc1ccc2c(c1)Cc1cc(N3C(=O)C=CC3=O)ccc1-2	i	5.2µM*	?	13µM*	·
Cc1ccc(-c2nc3cnccn3c2Nc2c(C)cccc2C)o1	i	21µM*	i	?	?
Cn1c(-c2c(N)n(CCCc3ccccc3)c3nc4ccccc4nc23)nc2ccccc21	9.2µM*	?	?	16µM*	?
CC(C)(C)Cc1nc2ccccc2n1CCc1ccccc1	18µM*	?	?	9%	-6%
O=C(NCc1ccccc1C(F)(F)F)C1CCC(=O)N(CCCc2ccccc2)C1 (stereo unspecified)	?	9%	i	0%	-3%
CN(CC(=O)Nc1ccc(S(=O)(=O)N(C)C)cc1)Cc1ccc(C(F)(F)F)cc1	?	13%	i	3%	?
CCC(=O)c1c[nH]c(C(=O)NCCCN2CCOCC2)c1	?	-3%	i	-4%	28%
O=C(NCc1ccco1)c1cccnc1-c1nc2ccccc2s1	13µM*	3%	i	-2%	-12%
COc1ccc(/C=C/C(=O)NC(=S)NNC(=O)c2cc(OC)c(OC)c(OC)c2)cc1OC	?	1%	i	2%	?
COc1cccc2c1OCC(CN1CCN(Cc3ccccc3)C(CCO)C1)=C2 (stereo unspecified)	?	-1%	?	23%	-9%
O=C(c1cc(-c2ccccc2)nc2ccccc12)N1CCN(c2ccccn2)CC1	?	?	?	1%	?
COc1ccccc1/C=C1\CCCC2=C1Nc1nnnn1C2c1ccccc1OC (stereo unspecified)	8.2µM*	?	?	?	-13%
CCOc1ccccc1NC(=O)Cn1nnc(C(=O)NCc2ccc(F)cc2)c1N	i	·	i	·	·
O=C(Nc1ccc(N2CCN(C(=O)c3ccc(Cl)cc3)CC2)cc1)c1cccs1	i	16%	i	?	3%
CCOC(=O)N1CCN(C(=O)C2COc3ccccc3O2)CC1 (stereo unspecified)	i	-1%	i	-2%	0%
COc1cccc(/C=N/Nc2nn3cnnc3c3ccccc23)c1	?	?	i	-5%	?
O=c1[nH]c2ccccc2c(O)c1-[n+]1ccccc1	?	?	i	-15%	11%
CCOC(=O)c1oc2ccc(S(=O)(=O)n3nc(-c4cc(OC)cc(OC)c4)cc3N)cc2c1C	i	·	i	·	·
CN(CC(=O)Nc1ccccc1Cl)C(=O)Cn1cc(C(F)(F)F)ccc1=O	i	-6%	i	-3%	20%
Cc1cc(C(=O)N2CCc3ccccc3C2)c(C)o1	i	-2%	i	-6%	·
Cc1ccc(-n2c(SCC(=O)N3CCCCC3)nc(O)cc2=O)cc1	i	2%	i	-6%	-1%
SMILES	KB-V1 cytotox	MCF10A rereplic	KB-3-1 tox	SW480 rereplic	ELG1 DNA repair
COc1ccc(NC(=O)CC2CCCC2)cc1S(=O)(=O)N1CCCCC1	i	24%	i	0%	?
COc1cc2c(cc1OC)CN(C(=O)c1ccc(Br)o1)CC2	i	1%	i	-11%	15%
COc1ccc(S(=O)(=O)Nc2cccc3c2O[C@H](CN(C)S(=O)(=O)c2ccc(F)cc2)[C@H](C)CN([C@H](C)CO)C3=O)cc1	i	11%	i	-8%	6%
CN(/N=C/c1ccc(O)cc1O)c1nc(-c2ccccc2)cc(-c2ccccc2)n1	i	18µM*	?	?	?
O=C(Cc1cccs1)Nc1ccc(-c2nnc(-c3ccccc3)o2)cc1	i	-3%	i	-3%	·
COc1ccc(OC)c(/C=N\NC(=O)c2cc3c(ccc4ccccc43)o2)c1	i	?	i	15%	16µM*
O=C(O)C1CC=CCC1C(=O)Nc1cccnc1 (stereo unspecified)	i	-3%	i	6%	?
C=CCSc1nc(-c2ccc3c(c2)OCO3)cc(C(F)(F)F)c1C#N	i	15%	i	7.3µM*	-1%
O=C(NCc1ccc2c(c1)OCO2)C1CC(c2ccc(Cl)c(Cl)c2)=NO1 (stereo unspecified)	i	2.6µM*	i	0%	?
O=C(c1ccc(-n2c(SCc3cc(F)ccc3F)nc3ccccc3c2=O)cc1)N1CCOCC1	0.65µM*	10%	?	?	?
C/C(=N\NC(=O)c1cc(-c2ccco2)nc2ccccc12)c1cccnc1	i	-15%	i	?	-9%
COc1cnc(-c2ccccn2)nc1N(C)C	21µM*	13%	?	18µM*	?
COC(=O)c1cc(NC(=O)Cc2ccc(OC)c(OC)c2)cc(C(=O)OC)c1	i	?	i	0%[9.22 µM]	?
CCc1c(C)nc2ncnn2c1NCCc1ccc(OC)c(OC)c1	9.2µM*	-7%	23µM*	-2%	12µM*
O=C(NCc1ccc2c(c1)CCN2C(=O)c1ccc(F)cc1)c1ccc(Br)o1	2.6µM*	·	?	·	·
CCC(=O)c1ccc(OCc2ccc(C(=O)c3ccccc3)cc2)cc1	10µM*	-7%	?	9%	?
C[C@@H]1Cc2c(O)c(O)cc(O)c2C(=O)O1	i	-2%	i	-81%	-3%
Cc1ccc(-n2c3nc(=O)n(C)c(=O)c-3cc3ccccc32)c(C)c1	i	·	i	·	·
O=C(Cc1cccc([N+](=O)[O-])c1)Nc1cccc(C(=O)N2CCOCC2)c1	i	15%	i	1%	-17%
O=C(N1CCN(c2ccccc2F)CC1)C12CC3CC(CC(C3)C1)C2	18µM*	?	i	11%	26%
